Test results as given in PubChem BioAssay (NCATS).
Records with an inconclusive call do not appear. Calls of active or inactive are those of the source. Unless noted, calls come from the whole dose curve; as a rule, active = well fitted curve in the direction sought with a large enough effect; inconclusive = small, poorly fitted or top-dose-only effect, or another doubt; inactive = no such curve, though single readings can be large; an effect the other way counts as inactive or inconclusive.

Experiments:
[1] = Cell Viability - MRC5 (AID 434; calls by dose curve;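 note: potency is the fitted concentration of half-maximal effect; cells exposed to compound for 40 hours at 37 °C; potency reflects cytotoxicity seen as loss of intracellular ATP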); details: MRC5 lung fibroblast viability, qHTS
Procedure, shortened: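 qHTS cytotoxicity in human lung fibroblast MRC5 cells; 40 hr treatment, 37 °C; cellular ATP by luciferase luminescence; DMSO = 0%, 100 uM tamoxifen = 100% inhibition; Hill-fit AC50.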

[2] = Cell Viability - HUV-EC-C (AID 542); details: HUV-EC-C endothelial cell viability, qHTS; series mostly up to 92.2 µM;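 note: cells exposed to compound for 40 hours; % is set by controls: 0 for no effect and ±100 for the full control effect; nearly all actives have a fitted effect of over 35% in size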
Procedure, shortened: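 Decrease in cellular ATP, quantified by luciferase luminescence, reflects toxicity in normal human vascular endothelial HUV-EC-C cells given compound for 40 hr in complete culture medium. Values are AC50s from concentration-response curves.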

[3] = Cellular Toxicity (caspase-3) HepG2 (AID 654); details: HepG2 caspase-3 activation, luminescence; series mostly up to 92.2 µM;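 note: cells exposed to compound for 16 hours before reading; 0% = DMSO alone and 100% = caspase signal from 100 µM tamoxifen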
Procedure, shortened: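 qHTS, HepG2, 1500 cells/well, complete medium; cpd 16 h 37 °C; Caspase-Glo 3/7, 20 min RT; lum. Norm: DMSO vs 100 uM tamoxifen; AC50 Hill fit.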

[4] = Cellular Toxicity (caspase-3) HUV-EC-C (AID 656); details: HUV-EC-C cells, caspase-3 activation (apoptosis); series mostly up to 92.2 µM
Procedure, shortened: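 HUV-EC-C endothelial cells, 1000/well, were pre-incubated 5 hr at 37°C, then exposed to compounds for 16 hr at 37°C. Caspase-Glo 3/7 luminescence was read after 20 min at room temperature. AC50 came from Hill fits, normalized to DMSO and 100 uM tamoxifen.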

[5] = Cellular Toxicity (caspase-3) SHSY5Y (AID 657); details: SH-SY5Y caspase-3 activation; series mostly up to 91.7 µM
Procedure, shortened: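 SH-SY5Y human neuroblastoma cells (1500/well) were treated with compounds for 16 h at 37 °C, then Caspase-Glo 3/7 luminescence was read after 1 h at room temperature. Data normalized to DMSO and 10 uM staurosporine; AC50 from Hill fits.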

[6] = Cellular Toxicity (caspase-3) BJ (AID 658); details: BJ fibroblasts, luminescence; Potency: caspase-3 activation; series mostly up to 91.7 µM
Procedure, shortened: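 Readout: Caspase-Glo 3/7 luminescence increase in BJ cells after 16 hr treatment at 37 °C. Staurosporine and tamoxifen served as positive controls; AC50 values came from Hill modelling of data normalized to DMSO and 10 uM staurosporine.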

[7] = Cellular Toxicity (caspase-3) MRC-5 (AID 659); details: MRC-5 cells, luminescence, normalized: DMSO 0%, 10 µM staurosporine 100%; series mostly up to 91.7 µM
Procedure, shortened: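 Concentration-dependent caspase 3/7 activation is measured in human normal lung fibroblasts (MRC-5) following 16-hour treatment. AC50 values come from standard Hill-equation modeling of luminescence normalized to DMSO and 10 uM staurosporine.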

[8] = Cellular Toxicity (caspase-3) Mesangial (AID 660); details: mesangial cells, normalized: DMSO 0%, 100 µM tamoxifen 100%; series mostly up to 91.7 µM;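 note: combined caspase 3 and 7 activity read by Caspase-Glo luminescence; cells exposed to compound for 16 h before the caspase read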
Procedure, shortened: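 Concentration-response qHTS: compound-induced rise in caspase 3/7 luminescence in human mesangial cells after 16 h, normalized to DMSO and 100 uM tamoxifen controls.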

[9] = Cellular Toxicity (caspase-3) H-4-II-E (AID 663); details: H-4-II-E rat hepatoma; Potency: caspase-3 activation; series mostly up to 92.2 µM;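 note: cells exposed to compound for 16 hr before readout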
Procedure, shortened: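 Apoptosis induction is scored as increased luminescence from caspase 3/7 substrate cleavage in rat hepatoma H-4-II-E cells exposed to compound for 16 hr. Activity is scaled between DMSO and 100 uM tamoxifen.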

[10] = Cellular Toxicity (caspase-3) Hek293 (AID 664); details: HEK293 caspase-3 activation, DMSO = 0%, 100 µM tamoxifen = 100%; at 92.2 µM (top of the series);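 note: cells exposed to compound for 16 h at 37 °C before readout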
Procedure, shortened: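 Activation of caspase-3/7 is measured as increased luminescence from cleaved peptide-aminoluciferin substrate in HEK293 cells treated 16 hours at 37 °C. AC50 values come from Hill-equation fits of concentration-response data.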

[11] = Cellular Toxicity (caspase-3) N2a (AID 665); details: N2a cells, luminescence, normalized: DMSO 0%, 10 µM staurosporine 100%; series mostly up to 92.2 µM;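 note: compound exposure lasted 16 h at 37 °C before readout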
Procedure, shortened: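 Plated mouse neuroblastoma N2a cells received titrated compounds for 16 h in complete medium. Caspase activity was then detected with a peptide-aminoluciferin luminescent reagent.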

[12] = Cellular Toxicity (caspase-3) NIH 3T3 (AID 666); details: NIH 3T3 caspase-3 activation, apoptosis/toxicity, 0% DMSO, 100% is 100 µM tamoxifen; series mostly up to 92.2 µM;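 note: caspase signal read after 16 h compound exposure; 0% = DMSO basal and 100% = 100 µM tamoxifen stimulation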
Procedure, shortened: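 Concentration-response qHTS in NIH 3T3 mouse fibroblasts scores caspase-3/7 activation as rising luminescence after 16 hr compound exposure. Signals are scaled between DMSO-only and 100 uM tamoxifen.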

[13] = Cellular Toxicity (caspase-3) Renal Proximal Tubule (AID 667); details: renal proximal tubule cells, primary cells freshly taken from rat; Potency: caspase-3 activation; series mostly up to 91.7 µM;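 note: cells exposed to compound for 16 hours at 37 °C before detection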
Procedure, shortened: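 Primary rat proximal tubule cells, 1000/well, 5 h plating at 37 °C, then compound 16 h at 37 °C. Caspase-Glo 3/7 reagent, 1 h RT, luminescence. Normalized to DMSO (basal) and 10 uM staurosporine (100%); Hill-fit AC50.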

[14] = MultiTox-Fluor Cytotoxicity Assay - LYMP1-003 - Live Cells (AID 962); details: LYMP1-003 lymphoblastoid cells, MultiTox-Fluor live-cell protease fluorescence; series mostly up to 92.2 µM;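 note: 0% = DMSO only and full loss = 92 µM tetraoctylammonium bromide; cytotoxic hits lower the live-cell protease signal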
Procedure, shortened: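 Cells plated at 2500 per well and incubated 5 hr; compounds added and incubated 16 hr at 37 C; MultiTox-Fluor reagent added for 60 min at room temperature; fluorescence of liberated AFC measured at 405/510 nm.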

[15] = Cell Viability - LYMP2-003 (AID 965); details: LYMP2-003 lymphoblastoid cell viability; series mostly up to 92.2 µM;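 note: cells exposed to compounds for 24 h before reading; 0% = DMSO only and full effect = 92 µM tetraoctylammonium bromide; nearly all actives have a fitted effect of over 50% in size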
Procedure, shortened: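 Human lymphoblastoid cells (2500/well) were pre-incubated 5 hr at 37 C, then exposed to compounds over a concentration range for 24 hr at 37 C. Intracellular ATP was read by CellTiter-Glo luminescence; AC50 came from Hill-equation fits.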

[16] = qHTS Assay for Identification of Small Molecule Inducers of Hypoxia Response (AID 2120; active = well fitted curve in the direction sought with a large enough effect in the signal ratio, with a control signal flat, not every such curve was filed as active; the % refers to the signal ratio; note: 0% is about no effect); details: hypoxia response reporter cells, beta-lactamase ratio readout; series mostly up to 104 µM
Procedure, shortened: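 Induction of beta-lactamase reporter activity was measured in CellSensor HRE-bla ME-180 cells after 17 h compound treatment at 37 degrees C, using CCF4 substrate and the 460nm/530nm emission ratio to derive AC50 values.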

[17] = target: Peroxisome proliferator-activated receptor alpha (Homo sapiens) (UniProt Q07869); assay: qHTS assay for small molecule agonists of the peroxisome proliferator-activated receptor alpha (PPARalpha) signaling pathway (AID 651778); details: PathHunter PPARalpha complementation, chemiluminescence, 6 h; max response: stronger effect = higher value; note: % of control where 0% means no effect
Procedure, shortened: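 Chemiluminescence from complemented enzyme reported PPARalpha activation in cells after 6 hr of compound treatment at 37 C. The detection reagent was incubated for 60 min at room temperature, and compounds were scored as agonists.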

[18] = qHTS assay for small molecule agonists of the antioxidant response element (ARE) signaling pathway measured by Nrf2-dependant transcriptional activity - cell viability counter screen (AID 720653; active = well fitted curve in the direction sought with a large enough effect in the repeat runs; an effect the other way counts as inactive or inconclusive; note: % is set by controls: 0 for no effect and ±100 for the full control effect); details: ARE-bla HepG2 viability, CellTiter-Glo ATP luminescence, 16 h; max response: stronger effect = lower value
Procedure, shortened: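 Cytotoxicity counter screen: intracellular ATP quantified by CellTiter-Glo luminescence in the same ARE-bla HepG2 plates, after 16 h compound exposure and a 2 h beta-lactamase substrate step.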

[19] = qHTS assay for cell viability of HEK293 cells (AID 743288); details: ATP luminescence (CellTiter-Glo), 18 h; max response: stronger effect = lower value; note: % is set by controls: 0 for no effect and ±100 for the full control effect; nearly all actives have a fitted effect of over 50% in size
Procedure, shortened: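 Parental HEK293 cells were seeded at 2,000 cells/well, rested at least 5 h at 37 C, then exposed to compounds in DMSO for 18 h at 37 C. Viability was read as ATP-dependent luciferase luminescence after 30 min at room temperature.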

[20] = qHTS assay for cell viability of the p53RE-bla HCT-116 cell line (AID 743292); details: p53RE-bla HCT-116 viability, ATP luminescence, 16 h; series mostly up to 95 µM; note: % is set by controls: 0 for no effect and ±100 for the full control effect; nearly all actives have a fitted effect of over 55% in size
Procedure, shortened: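 Viability of compound-treated p53RE-bla HCT-116 cells is taken from ATP-dependent luciferase luminescence. Treatment lasts 16 h at 37 C after a 5 h settling period; detection follows 30 min at room temperature.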

Chain of Peroxisome proliferator-activated receptor alpha (Homo sapiens) (Q07869 whole entry, looked up): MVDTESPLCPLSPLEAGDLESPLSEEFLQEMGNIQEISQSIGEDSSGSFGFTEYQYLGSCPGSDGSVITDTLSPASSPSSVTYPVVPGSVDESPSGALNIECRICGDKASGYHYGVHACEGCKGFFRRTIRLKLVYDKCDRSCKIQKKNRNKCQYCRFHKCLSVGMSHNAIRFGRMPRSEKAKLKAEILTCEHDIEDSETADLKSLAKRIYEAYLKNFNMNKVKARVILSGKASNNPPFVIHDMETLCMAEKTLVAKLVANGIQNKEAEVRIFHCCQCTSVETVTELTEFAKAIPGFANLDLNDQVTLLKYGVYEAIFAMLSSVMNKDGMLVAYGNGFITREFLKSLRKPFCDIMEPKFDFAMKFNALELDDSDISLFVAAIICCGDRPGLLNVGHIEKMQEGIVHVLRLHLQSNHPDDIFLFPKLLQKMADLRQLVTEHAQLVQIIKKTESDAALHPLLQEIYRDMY

O=[N+]([O-])c1ccc(F)cc1F
inactive: Potency [1] > 92 µM | Potency [2] | Potency [3] | Potency [4] | Potency [5] | Potency [6] | outcome [7] | outcome [8] | Potency [9] | caspase-3 activation [10] -0.155% | outcome [11] | outcome [12] | Potency [13] | Potency [14] | Potency [15] | Potency [16] | max response [17] -5.98% | max response [18] 13.3% | max response [19] 3.6% | Potency [20]

NC(=O)c1ccc([N+](=O)[O-])cc1
inactive: Potency [1] > 92 µM | Potency [2] | Potency [3] | Potency [4] | Potency [5] | Potency [6] | outcome [7] | outcome [8] | Potency [9] | caspase-3 activation [10] 0.417% | outcome [11] | outcome [12] | Potency [13] | Potency [14] | Potency [15] | Potency [16] | max response [17] -2.18% | max response [18] 5.8% | max response [19] 4.95% | Potency [20]

CCCCNCC
inactive: Potency [1] > 92 µM | Potency [2] | Potency [3] | Potency [4] | Potency [5] | Potency [6] | outcome [7] | outcome [8] | Potency [9] | caspase-3 activation [10] -0.76% | outcome [11] | outcome [12] | Potency [13] | Potency [14] | Potency [15] | Potency [16] | max response [17] -6.73% | max response [18] 3.95% | max response [19] -3.61% | Potency [20]

CCCCCCc1ccc(-c2ccc(C#N)cc2)cc1
inactive: Potency [1] > 92 µM | Potency [2] | Potency [3] | Potency [4] | Potency [5] | Potency [6] | outcome [7] | outcome [8] | Potency [9] | caspase-3 activation [10] 0.233% | outcome [11] | outcome [12] | Potency [13] | Potency [14] | Potency [15] | Potency [16] | max response [17] -3.23% | max response [18] -11.9% | max response [19] -6.02% | Potency [20]

C=Cc1cccc(C)c1
inactive: Potency [1] > 92 µM | Potency [2] | Potency [3] | Potency [4] | Potency [5] | Potency [6] | outcome [7] | outcome [8] | Potency [9] | caspase-3 activation [10] -0.822% | outcome [11] | outcome [12] | Potency [13] | Potency [14] | Potency [15] | Potency [16] | max response [17] -4.17% | max response [18] 10.9% | max response [19] 2.72% | Potency [20]

CCCCCCN
inactive: Potency [1] > 92 µM | Potency [2] | Potency [3] | Potency [4] | Potency [5] | Potency [6] | outcome [7] | outcome [8] | Potency [9] | caspase-3 activation [10] 1.72% | outcome [11] | outcome [12] | Potency [13] | Potency [14] | Potency [15] | Potency [16] | max response [17] 1.86% | max response [18] -8.85% | max response [19] -3.69% | Potency [20]

C1CCCNCC1
inactive: Potency [1] > 92 µM | Potency [2] | Potency [3] | Potency [4] | Potency [5] | Potency [6] | outcome [7] | outcome [8] | Potency [9] | caspase-3 activation [10] 2.08% | outcome [11] | outcome [12] | Potency [13] | Potency [14] | Potency [15] | Potency [16] | max response [17] 0.101% | max response [18] -5.98% | max response [19] -3.87% | Potency [20]

CC(C)COC(=O)COc1cc(Cl)c(Cl)cc1Cl
inactive: Potency [1] > 92 µM | Potency [2] | Potency [3] | Potency [4] | Potency [5] | Potency [6] | outcome [7] | outcome [8] | Potency [9] | caspase-3 activation [10] 3.66% | outcome [11] | outcome [12] | Potency [13] | Potency [14] | Potency [15] | Potency [16] | max response [17] 9.61% | max response [18] 7.92% | max response [19] 6.88% | Potency [20]

c1ccc(SCCSc2ccccc2)cc1
inactive: Potency [1] > 92 µM | Potency [2] | Potency [3] | Potency [4] | Potency [5] | Potency [6] | outcome [7] | outcome [8] | Potency [9] | caspase-3 activation [10] 0.456% | outcome [11] | outcome [12] | Potency [13] | Potency [14] | Potency [15] | Potency [16] | max response [17] 2.97% | max response [18] 1.28% | max response [19] 3.66% | Potency [20]

Cc1ccc2ccc3cccc4ccc1c2c34
inactive: Potency [1] > 92 µM | Potency [2] | Potency [3] | Potency [4] | Potency [5] | Potency [6] | outcome [7] | outcome [8] | Potency [9] | caspase-3 activation [10] 0.114% | outcome [11] | outcome [12] | Potency [13] | Potency [14] | Potency [15] | Potency [16] | max response [17] -2.03% | max response [18] 2.48% | max response [19] -6.64% | Potency [20]

CC(C)S
inactive: Potency [1] > 92 µM | Potency [2] | Potency [3] | Potency [4] | Potency [5] | Potency [6] | outcome [7] | outcome [8] | Potency [9] | caspase-3 activation [10] 0.604% | outcome [11] | outcome [12] | Potency [13] | Potency [14] | Potency [15] | Potency [16] | max response [17] -0.0008% | max response [18] 14.7% | max response [19] -8.12% | Potency [20]

CC(C)OCC1CO1 (stereo not given)
inactive: Potency [1] > 92 µM | Potency [2] | Potency [3] | Potency [4] | Potency [5] | Potency [6] | outcome [7] | outcome [8] | Potency [9] | caspase-3 activation [10] -0.484% | outcome [11] | outcome [12] | Potency [13] | Potency [14] | Potency [15] | Potency [16] | max response [17] -4.21% | max response [18] 0.394% | max response [19] -0.12% | Potency [20]
